Laboratory results as given in the supplement of paper PMC7858590.
“And” between values parts separate entries of the source, which are not always exact repeats. Equal values may be shown once. ± gives the standard deviation of the averaged measurements. Over roughly 3,800 compounds, “cell shape (eccentricity) Z-score vs DMSO control” has its median near 1.1; the lowest 2% begin near -4.7. The sample as a whole holds a higher share of the lowest values than the screen did.

test system: human monocyte-derived macrophages (M0); assay: cell shape (eccentricity) Z-score vs DMSO control; higher = more elongated, M2-like morphology; conditions: 20 µM; 24 h; macrophage state: M0 (M-CSF)

Row | SMILES | cell shape (Z-score)
1 | N#CC(=C(N)Sc1ccc(N)cc1)c1ccccc1C(F)(F)F | 4.79
2 | O=C(NOCC(O)CO)c1cc(Br)c(F)c(F)c1Nc1ccc(I)cc1F (stereo unspecified) | -0.375
3 | O=c1[nH]c2cc(Cl)ccc2c(O)c1-c1cccc(Oc2ccccc2)c1 | -0.358
4 | CN[C@H]1CC[C@@H](c2ccc(Cl)c(Cl)c2)c2ccccc21 | -5.32
5 | COc1ccc(C(=O)CC2(O)C(=O)Nc3c(Cl)ccc(Cl)c32)cc1 (stereo unspecified) | -7.6
6 | OC(CN1CCNCC1)Cn1c2ccc(Br)cc2c2cc(Br)ccc21 (stereo unspecified) | -4.09
7 | CC1OC(O[C@H]2CC[C@@]3(C)C(CC[C@]4(C)C3CC=C3C5CC(C)(C)CC[C@]5(C(=O)OC5OC(CO)C(OC6OC(CO)C(O)C(O)C6O)C(O)C5O)CC[C@]34C)C2(C)C)C(O)C(O)C1OC1OCC(O)(COC2OCC(O)C(OC3OCC(OC4OCC(O)(CO)C4O)C(O)C3O)C2O)C1O (stereo partly specified) | 0.323
8 | COc1cc2oc(-c3ccccc3)cc(=O)c2c(O)c1OC | 3.73
9 | CCCOc1ccc2[nH]c(NC(=O)OC)nc2c1 | -1.59
10 | COc1ccc(S(=O)(=O)N(C(C)=O)c2ccccc2/C=C/c2cc[n+]([O-])cc2)cc1 | -4.1
11 | CCn1cc(C(=O)O)c(=O)c2cc(F)c(N3CCN(C)CC3)cc21 | -1.21
12 | Cc1ccc(O)c(N=Nc2ccccc2)n1 | -7.89
13 | COC(=O)Nc1nc2cc(C(=O)C3CC3)ccc2[nH]1 | -3.64
14 | C#CC1(OCC(O)CN2CCN(c3ccccc3OC)CC2)CCCCC1 (stereo unspecified) | -0.311
15 | O=C(O)Cn1c(C(=O)Nc2nc(-c3ccccc3Cl)cs2)cc2ccccc21 | 2.41
16 | c1ccc2nc(C3=NCCN3)ccc2c1 | 0.187
17 | Cc1cc(O)cc2oc3cc(O)cc(O)c3c(=O)c12 | -1.58
18 | CC(=O)Nc1ccc(C(=O)Nc2ccccc2N)cc1 | -3.16 ± 2.7
19 | CC(=O)OCC(Cc1ccccc1)NC(=O)C(Cc1ccccc1)NC(=O)c1ccccc1 (stereo unspecified) | 0.368
20 | COc1cc(O[C@@H]2O[C@H](CO[C@H]3OC[C@](O)(CO)[C@H]3O)[C@@H](O)[C@H](O)[C@H]2O)cc(OC)c1OC | 1.07
21 | O=C(O)/C=C/c1ccccc1O[C@@H]1O[C@H](CO)[C@@H](O)[C@H](O)[C@H]1O | 1.56
22 | CC(C)[C@@H]1CC[C@@]2(C)CCC[C@@](C)(O)[C@@H]2[C@H]1OC(=O)/C=C/c1ccccc1 | 2.15
23 | Nc1ccccc1NC(=O)c1ccc(CNc2nccc(-c3cccnc3)n2)cc1 | -11.8

Row | SMILES | cell shape (Z-score)
24 | CCCCCCCCC(=O)NCc1cc(OC)c(O)cc1I | 0.93
25 | O=c1c(O)c(-c2ccccc2)oc2ccccc12 | 1.62
26 | CN(C)CCCN1c2ccccc2CCc2ccc(Cl)cc21 | 1.86
27 | COC1=C(N)C(=O)c2nc(-c3nc(C(=O)O)c(C)c(-c4ccc(OC)c(OC)c4O)c3N)ccc2C1=O | 0.0737
28 | CON=C(C(=O)NC1C(=O)N2C(C(=O)O)=C(CSc3nc(=O)c(=O)[nH]n3C)CSC12)c1csc(N)n1 (stereo unspecified) | -0.265
29 | CC(=O)OCC(=O)[C@@]1(O)CCC2C3C[C@H](C)C4=CC(=O)C=CC4(C)C3[C@@H](O)CC21C (stereo partly specified) | -2.52
30 | CC(=O)O[C@H]1C[C@@H](O)C(C)(C)C2C[C@@H](OC(C)=O)[C@]3(C)C(CC[C@@]4(C)[C@H](c5ccoc5)OC(=O)C5OC543)[C@]21C (stereo partly specified) | -2.78
31 | O=C1c2ccccc2-c2nc3nonc3nc21 | -6.25
32 | O=C(O)c1cccnc1Nc1cccc(C(F)(F)F)c1 | 2.97
33 | COC(=O)C1=C(C)NC(C)=C(C(=O)OCCCN2CCC(c3ccccc3)(c3ccccc3)CC2)[C@H]1c1cccc([N+](=O)[O-])c1 | 1.82
34 | COc1cc2c(c(OC)c1)C(=O)OC(C)C2 (stereo unspecified) | -2.38
35 | COc1nc(N)nc2c1ncn2[C@@H]1O[C@H](CO)[C@@H](O)[C@@H]1O | 0.62 ± 1.5
36 | CC(O)CCCc1cc(O)cc(O[C@@H]2O[C@H](CO)[C@@H](O)[C@H](O)[C@H]2O)c1 (stereo partly specified) | 0.302
37 | C=C(COC(=O)C(C)C)C1Oc2cc(C(C)=O)ccc2C1OC(=O)C(C)C (stereo unspecified) | 1.56
38 | CC(=O)O[C@@H]1CC2C(C)(C)C(=O)C=C[C@]2(C)C2CC[C@@]3(C)[C@H](c4ccoc4)OC(=O)[C@H]4O[C@]43[C@@]21C (stereo partly specified) | -4.89
39 | CC(=O)O[C@H]1C(=O)[C@@]2(C)C([C@H](OC(=O)c3ccccc3)[C@]3(O)C[C@H](OC(=O)[C@H](O)[C@@H](NC(=O)c4ccccc4)c4ccccc4)C(C)=C1C3(C)C)[C@]1(OC(C)=O)CO[C@@H]1C[C@@H]2O (stereo partly specified) | -4.41 and -4.29 and -4.69
40 | Cc1cc2nc3c(=O)[nH]c(=O)nc-3n(C)c2cc1C=O | -7.12
41 | CC(C)NC(=N)NC(=N)Nc1ccc(Cl)cc1 | 0.874
42 | Cc1[nH]c2ccccc2c1CCNCc1ccc(/C=C/C(=O)NO)cc1 | 4.88 and 5.32
43 | CCOC(=O)C1=C(C)NC(C)=C(C(=O)OC)C1c1cccc([N+](=O)[O-])c1 (stereo unspecified) | 1.64
44 | Cc1cc2cc3c(C)cc(=O)oc3c(C)c2o1 | -4.76
45 | COCCCOc1ccnc(CS(=O)c2nc3ccccc3[nH]2)c1C (stereo unspecified) | -6.29
46 | CC1(C)CC[C@]2(C(=O)O[C@@H]3O[C@H](CO)[C@@H](O)[C@H](O)[C@H]3O)CC[C@]3(C)C(=CCC4[C@@]5(C)C[C@@H](O)[C@H](O)[C@@](C)(CO)C5[C@H](O)C[C@]43C)C2C1 (stereo partly specified) | 4.82 ± 3.7
